Our source for the Percent Effect values is ChEMBL document CHEMBL3988442, “University of Dundee, Small-Polar-MMV Screening Library” (2021).

The target in the assay is T1, Proteasome subunit beta (Trypanosoma cruzi) (UniProt O96673).
T1 sequence (whole entry): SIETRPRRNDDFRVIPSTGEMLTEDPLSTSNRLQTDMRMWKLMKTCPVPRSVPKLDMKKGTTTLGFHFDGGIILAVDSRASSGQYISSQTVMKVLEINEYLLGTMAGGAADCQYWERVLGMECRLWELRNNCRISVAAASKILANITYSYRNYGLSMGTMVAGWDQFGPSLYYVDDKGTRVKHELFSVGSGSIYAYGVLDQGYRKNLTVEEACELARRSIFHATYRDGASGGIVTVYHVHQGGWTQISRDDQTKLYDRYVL
Put plainly: Trypanosoma cruzi proteasome chymotrypsin-like activity (TcProtChymo) assay. The format is functional. Also on record: scale not given: in the data most compounds retested in dose-response had high values. To be noted: 9.37 µM.
As to `Cc1cccc(CCC(=O)N2CCOCC2c2c(C)n[nH]c2C)c1` (centres undefined), the Percent Effect is -2.84%.
As for `COc1ccc(NC(=O)c2ccc[nH]2)c(N2CCN(C(C)=O)CC2)n1`, the Percent Effect was found to be 7.18%.
With `CS(=O)(=O)NCC1CCCN(C(=O)Nc2ccccc2Cl)C1` (centres undefined) the figure was 15.2%.
The same measure for `O=c1cc2c(nn1CN1CCOCC1)CCC2`: 11.3%.
With `CN(C)C(CNC(=O)c1cccc(-n2cnnn2)c1)c1ccccc1Cl` (centres undefined), the Percent Effect turned out to be 10.8%.
With `COc1cccc2c1ccn2CCNC(=O)C(C)C`, the Percent Effect was 18.5%.
With `CCc1ncncc1C(=O)N1CCCN(Cc2ccc(C)cc2)CC1` the figure was 0.592%; with `CC(NC1(CNC(=O)C(C)(C)C#N)CCOCC1)c1ccccc1` (centres undefined), 4.89%.
In the case of `COc1ccc(CN2C[C@@H]3OCCN(CC4CCCO4)[C@@H]3C2)cc1` (some centres undefined), the Percent Effect is 17.3%.
With `Cc1cc(C)c(CNC(=O)N2CCN(c3cnccn3)CC2)c(=O)[nH]1` the figure was 12.2%; with `Cc1nc(CN(Cc2cccs2)C2CCS(=O)(=O)C2)oc1C` (centres undefined), 6.85%; with `CCOc1ccc(S(=O)(=O)NC(=O)CCC2CCCO2)cc1` (centres undefined), 17.5%.
Consider `CC(C)NC(=O)N1CC[C@@H]2CN(Cc3ccccc3)S(=O)(=O)[C@@H]2CC1`, for which the Percent Effect turned out to be 6.09%.
Regarding `CN(Cc1ccc(F)cc1)C(=O)CN1CCCC(Cn2cncn2)C1` (centres undefined), the Percent Effect was -6.8%.
With `CNS(=O)(=O)c1ccc(C(=O)N2CCCC(n3cccn3)C2)cc1` (centres undefined) the figure was 2.17%; with `Cc1ccc(F)c(-n2nnc(C(=O)O)c2-c2ccncc2)c1`, 22.7%; with `CN(C)c1ccc(C(=O)NCC2(O)CCOCC2)cc1`, 13.1%.
With `CNS(=O)(=O)CCCN1CCCC1c1cc(C)on1` (centres undefined) the figure was 4.5%.
The same measure for `CCN1CC2(CC1=O)CN(Cc1cccs1)CCN(C(=O)C(C)C)C2` (centres undefined): 7.35%.
